# Data reported in PubChem BioAssay AID2284127 (EPA ToxCast).
# Active and inactive are the calls of the source. The calls were made as follows: active = hit-call score of the fitted dose curve at least 0.9, where 1 is the maximum; inactive = score below 0.9.
# Molecular target: human Receptor-type tyrosine-protein phosphatase F (PTPRF/LAR), PTPRF (gene 5792) (UniProt P10586)
# Assay: ERF_TW_ENZ_hPTPRF: Eurofins (ERF) Enzymatic LeadHunter Assay for human Receptor-type tyrosine-protein phosphatase F (PTPRF/LAR)
# Experimental: ERF_TW_ENZ_hPTPRF is a biochemical, single-readout assay that uses extracted gene-proteins in a cell-free assay. Measurements were taken 1 hour after chemical dosing in a 96-well plate. See LAR Human Phosphatase Enzymatic Assay, Panlabs.ERF_TW_ENZ_hPTPRF is an assay component calculated from the ERF_TW_ENZ_hPTPRF assay. It is designed to measure enzyme activity using a type of enzyme reporter as detected by fluorescence intensity with spectrophotometry technology.Data from the assay component ERF_TW_ENZ_hPTPRF was analyzed at the assay endpoint, ERF_TW_ENZ_hPTPRF, in the positive analysis fitting direction relative to DMSO as the negative control and baseline of activity. Using a type of enzyme reporter, loss-of-signal activity can be used to understand changes in enzymatic activity as they relate to gene PTPRF. To generalize the intended target to other relatable targets, this assay endpoint is annotated to the phosphatase intended target family, where the subfamily is receptorasA tyrosine phosphatase.
# Human recombinant protein phosphatase LAR expressed in E. coli is used. Test compound and/or vehicle is preincubated with 0.48 ng/ml enzymedouble dagger for 15 minutes at 37C in modified HEPES buffer pH 7.2. The reaction is initiated by addition of 10 uM DiFMUP for 60 minutes. Determination of the amount of DiFMU formed is read spectrofluorimetrically at 358 nm/450 nm. […]
# human Receptor-type tyrosine-protein phosphatase F (PTPRF/LAR), PTPRF (gene 5792), sequence (P10586 whole entry, looked up): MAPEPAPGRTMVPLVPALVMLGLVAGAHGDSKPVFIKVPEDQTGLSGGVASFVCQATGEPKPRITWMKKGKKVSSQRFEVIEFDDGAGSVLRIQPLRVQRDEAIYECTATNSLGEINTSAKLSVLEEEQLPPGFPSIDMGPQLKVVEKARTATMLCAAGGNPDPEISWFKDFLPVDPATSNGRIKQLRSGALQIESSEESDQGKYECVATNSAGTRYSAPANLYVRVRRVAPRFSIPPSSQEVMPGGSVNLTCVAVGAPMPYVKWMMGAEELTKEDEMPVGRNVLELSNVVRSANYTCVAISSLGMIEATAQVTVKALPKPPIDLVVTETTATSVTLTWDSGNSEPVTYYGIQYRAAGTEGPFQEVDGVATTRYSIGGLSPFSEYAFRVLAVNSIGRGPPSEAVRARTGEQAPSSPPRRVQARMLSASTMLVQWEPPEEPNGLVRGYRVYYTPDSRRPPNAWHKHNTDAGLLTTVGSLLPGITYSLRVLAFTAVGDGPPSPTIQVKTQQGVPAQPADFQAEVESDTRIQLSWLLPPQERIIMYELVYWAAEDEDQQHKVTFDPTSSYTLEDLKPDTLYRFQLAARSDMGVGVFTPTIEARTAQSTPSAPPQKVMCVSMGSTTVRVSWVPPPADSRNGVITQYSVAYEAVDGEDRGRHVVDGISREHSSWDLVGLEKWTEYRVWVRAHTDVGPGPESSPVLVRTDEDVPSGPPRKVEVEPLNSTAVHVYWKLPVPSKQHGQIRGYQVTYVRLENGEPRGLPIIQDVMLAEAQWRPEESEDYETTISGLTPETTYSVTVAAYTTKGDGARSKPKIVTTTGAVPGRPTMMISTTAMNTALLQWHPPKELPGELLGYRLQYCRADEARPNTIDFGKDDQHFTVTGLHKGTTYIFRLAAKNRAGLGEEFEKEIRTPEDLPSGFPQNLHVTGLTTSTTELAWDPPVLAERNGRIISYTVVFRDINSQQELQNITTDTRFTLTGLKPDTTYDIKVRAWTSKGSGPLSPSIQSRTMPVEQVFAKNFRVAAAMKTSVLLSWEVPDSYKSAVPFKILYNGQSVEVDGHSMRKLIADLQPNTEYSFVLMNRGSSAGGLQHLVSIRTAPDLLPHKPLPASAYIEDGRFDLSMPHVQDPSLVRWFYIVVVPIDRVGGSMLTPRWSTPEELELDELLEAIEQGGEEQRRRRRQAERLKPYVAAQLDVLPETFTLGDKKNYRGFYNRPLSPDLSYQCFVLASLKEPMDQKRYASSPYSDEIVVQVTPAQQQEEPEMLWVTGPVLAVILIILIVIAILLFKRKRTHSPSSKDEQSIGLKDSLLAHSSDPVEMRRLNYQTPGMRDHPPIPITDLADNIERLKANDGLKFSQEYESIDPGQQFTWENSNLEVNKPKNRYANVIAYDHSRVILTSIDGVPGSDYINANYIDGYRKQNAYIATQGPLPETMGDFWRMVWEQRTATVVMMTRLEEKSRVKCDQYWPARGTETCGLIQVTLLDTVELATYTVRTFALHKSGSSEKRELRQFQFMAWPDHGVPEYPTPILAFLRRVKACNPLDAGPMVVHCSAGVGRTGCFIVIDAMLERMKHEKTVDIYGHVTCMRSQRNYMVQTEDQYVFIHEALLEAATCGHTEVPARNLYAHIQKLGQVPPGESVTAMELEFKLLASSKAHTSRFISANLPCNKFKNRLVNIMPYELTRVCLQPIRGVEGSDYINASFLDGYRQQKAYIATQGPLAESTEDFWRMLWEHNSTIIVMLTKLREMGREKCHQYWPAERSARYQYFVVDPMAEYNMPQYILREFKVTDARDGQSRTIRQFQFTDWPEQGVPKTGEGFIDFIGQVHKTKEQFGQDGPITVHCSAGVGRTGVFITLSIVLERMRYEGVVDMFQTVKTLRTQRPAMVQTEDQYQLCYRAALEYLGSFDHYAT
row,Compound,AC50
1,O=C(/C=C/c1ccc(O)cc1)CC(=O)/C=C/c1ccc(O)cc1,5 µM (active)
